High-throughput results: PubChem, National Center for Advancing Translational Sciences (NCATS)
DT40 TDP1 CPT: DT40-hTDP1 cell growth loss with CPT; chicken DT40 Tdp1-/-;hTDP1 cells + 20 nM CPT, ATP luminescence, 48 h; Potency, µM (series often up to 46.2 µM), without a hit: at the top dose activity change, negative = growth inhibition, actives largely listed as inhibitors; 12% of 420,000 active; further: potency means the concentration at half of the fitted maximal effect; on the % scale 0 is the no-effect control and ±100 the full control effect; nearly all actives have a fitted effect of over 55% in size
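Cell growth measured by CellTiter-Glo luminescence after a minimum 48 h, 37 C compound exposure with 20 nM CPT in Tdp1-knockout DT40 cells stably expressing hTDP1, seeded 400/well; qHTS titration format.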
HepG2 viability: HepG2 cytotoxicity, counter-screen for TGF-b inhibitors; HepG2 CAGA-GFP viability, ATP luminescence, 18 h; Potency, µM (titrated, usually from 46.1 µM), for the others: at the highest dose activity change, negative = cytotoxicity, actives largely listed as cytotoxic; 0.76% of 410,000 active; AID 588856; further: potency means the concentration at half of the fitted maximal effect
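CellTiter-Glo luminescence gave cytotoxicity after 18 hours at 37 degrees C. The cells were HepG2 CAGA-GFP in 1% FBS DMEM, stimulated with 500 pg/mL TGF-beta after compound addition. %Activity was normalised to no-cell wells (complete cell-killing) and DMSO (no toxicity), and curves were fitted and classified.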
S-ASM inh: human S-ASM enzyme inhibition; placental ASM, HMU-PC fluorogenic substrate, 60 min; Potency, µM (series often up to 57.5 µM), for the others: at the top dose activity change, negative = inhibition, usual class: inhibitors; 0.006% of 340,000 active; AID 504937; further: potency means the concentration at half of the fitted maximal effect
Target sequence (P17405 47-631 limits assumed): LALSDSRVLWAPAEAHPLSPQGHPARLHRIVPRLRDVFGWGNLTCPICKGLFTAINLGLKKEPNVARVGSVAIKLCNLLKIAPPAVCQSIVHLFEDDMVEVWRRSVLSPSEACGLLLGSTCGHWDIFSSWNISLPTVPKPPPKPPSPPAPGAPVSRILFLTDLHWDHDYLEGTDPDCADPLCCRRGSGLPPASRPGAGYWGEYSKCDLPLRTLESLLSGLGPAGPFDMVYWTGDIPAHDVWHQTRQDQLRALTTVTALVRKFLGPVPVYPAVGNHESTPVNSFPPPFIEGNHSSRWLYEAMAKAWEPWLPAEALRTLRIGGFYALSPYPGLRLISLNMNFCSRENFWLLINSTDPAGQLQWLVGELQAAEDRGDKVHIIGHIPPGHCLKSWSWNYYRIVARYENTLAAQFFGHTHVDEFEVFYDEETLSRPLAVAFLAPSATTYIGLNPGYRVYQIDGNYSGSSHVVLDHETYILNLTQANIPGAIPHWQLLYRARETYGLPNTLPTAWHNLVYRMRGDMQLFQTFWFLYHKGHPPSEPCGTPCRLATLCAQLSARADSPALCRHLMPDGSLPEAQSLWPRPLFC
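HMU-PC0 cleavage (9 uM final) by human placental ASM, 60 min at 37 °C following 10 min compound exposure at RT; stopped at pH 10, fluorescence Ex 386/Em 447 nm.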
TGFb SMAD3 inh: TGF-b pathway inhibition | 1.2% of 410,000 active | Potency, µM (highest dose often 46.1 µM), for inactives: at the highest dose activity, negative = inhibition, hits mostly inhibitors | HepG2 CAGA-GFP TGF-b/SMAD3 reporter, GFP fluorescence, 18 h; TGF-beta stimulated, 500 pg/mL final; further: potency means the concentration at half of the fitted maximal effect; on the % scale 0 is the no-effect control and ±100 the full control effect; nearly all actives have a fitted effect of over 65% in size
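Inhibition was scored as loss of TGF-beta-induced (500 pg/mL final, 18 hours, 37 degrees C) GFP in HEPG2 cells carrying a CAGA-GFP reporter, in DMEM with 1% FBS. Well GFP was summed per cell; Activity was normalised to unstimulated and stimulated DMSO wells, then concentration-response fitting.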
IL-1B inflam inh: inhibitors of inflammasome signaling (IL-1 beta secretion). THP-1 LPS/ATP IL-1B secretion, AlphaLISA, 16 h; active compounds read low. activity change, % at 57.5 µM. 4.7% of 360,000 active. AID 743279; in the data active means activity change below about -50%; inconclusive means mostly about -30% to -49%; further: on the % scale 0 is the no-effect control and ±100 the full control effect
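THP-1 cells pretreated 1 hr with compounds (up to 57.5 uM final), then stimulated with LPS (250 ng/mL final) plus ATP (1.25 mM final); secreted IL-1B measured by AlphaLISA after 16 hr, decreased signal indicating inhibition.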
TDP1 cell noCPT: qHTS for Inhibitors of human tyrosyl-DNA phosphodiesterase 1 (TDP1): qHTS in cells in absence of CPT. DT40 Tdp1-/- hTDP1 cells, no CPT, ATP luminescence, 48 h. Potency, µM (top dose mostly 46.2 µM), without a hit: at the highest dose activity change, negative = growth inhibition, most hits filed as inhibitors. 15% of 420,000 active. AID 686978, 2013; further: potency means the concentration at half of the fitted maximal effect; on the % scale 0 is the no-effect control and ±100 the full control effect; nearly all actives have a fitted effect of over 55% in size
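Luminescent ATP content (CellTiter-Glo) served as the growth readout. Knockout chicken DT40 cells expressing human TDP1 were exposed to compounds without camptothecin for a minimum 48 hr at 37 °C.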
* = called active by the depositor; ? = inconclusive; · = no result shown; [ ] = another dose, or the depositor's remark. A selection: hits, their analogues and other compounds. The true share with any hit is near 19%. Unless noted, the call rests on the fitted dose curve; in most records, active means well fitted curve in the direction sought with a large enough effect; inconclusive means small, poorly fitted or top-dose-only effect, or another doubt; inactive means no such curve, though single readings can be large; an effect the other way counts as inactive or inconclusive.

SMILES	DT40 TDP1 CPT	HepG2 viability	S-ASM inh	TGFb SMAD3 inh	IL-1B inflam inh	TDP1 cell noCPT
CCOC(=O)C1(CCOC)CCN(C/C=C/c2ccccc2OC)CC1	10µM*	-55%	3%	?	0	10µM*
COc1ccc(/C=N/n2c(=S)n(C)c3ccccc32)cc1OC	?	-11%	-10%	5%	-18	-23%
Cc1ccc(CNC(=O)c2ccc(CSCc3c(F)cccc3Cl)o2)cc1	-30%	-26%	·	16µM*	·	-14%
O=C(O)CN1C(=O)/C(=C/c2ccc(N3CCCCC3)o2)SC1=S	?	20%	9%	52%	7	23µM*
COc1ccc(NS(=O)(=O)c2cc(C)ccc2C)cc1	21µM*	-7%	-1%	-13%	29	16µM*
COc1ccc(C)cc1NC(=O)CCCNC(=O)Cn1cnc2sc(C)c(C)c2c1=O	21%	-36%	-3%	0%	5	-9%
Cc1ccc(OCC(=O)Nc2ccccc2-c2ccccc2NC(=O)COc2ccc(C)cc2)cc1	?	-10%	0%	?	9	21µM*
CCOC(=O)c1cc2c(=O)n3ccccc3nc2n(CC2CCCO2)c1=NC(=O)c1ccc(OCC)cc1 (configuration not stated)	6.5µM*	3%	·	-2%	·	5.8µM*
Cc1noc(C(C)C)c1C(=O)Nc1ccc(-c2nnc3n2CCCCC3)cc1	-11%	8%	1%	6%	0	2%
CC(C)Cn1cc(NC(=O)NCc2ccccc2Cl)c2ccccc2c1=O	?	-26%	·	0%	·	18µM*
Cc1cccc(CNC(=O)C(=O)Nc2ccccc2C)c1	2%	0%	·	16%	·	15%
Cn1c(=O)c2c(nc(NCCNC(=O)c3ccco3)n2Cc2ccccc2Cl)n(C)c1=O	-27%	3%	3%	7%	21	?
Cc1cccc(Cc2c(C)nc3c(C(=O)N4CCN(Cc5ccc6c(c5)OCO6)CC4)cnn3c2C)c1	?	-34%	-1%	?	-27	?
O=C(NC1CCCC1)C1CCN(S(=O)(=O)c2ccccc2)CC1	6%	-1%	4%	-1%	5	0%
COc1ccc(C)cc1N(C(=O)c1ccccc1F)c1nc2ccccc2s1	?	-5%	-1%	-1%	8	18µM*
O=S1(=O)C=C(Sc2nc3cc(Cl)ccc3o2)c2ccccc21	0.58µM*	-11%	-1%	-31%	-119*	0.46µM*
Cc1ccc(S(=O)(=O)N2CCC(=O)N(C(COCc3ccc(Cl)c(Cl)c3)Cc3ccccc3)CC2)cc1 (configuration not stated)	?	-25%	2%	-1%	48	23µM*
Cc1ccc(CNC(=O)Nc2cn(CC(C)C)c(=O)c3ccccc23)cc1	-20%	-1%	·	5%	·	?
CC1CCc2c(sc(Nc3nc4c(F)cccc4s3)c2C(N)=O)C1 (configuration not stated)	?	-17%	230%	?	-78*	16µM*
Cc1ccc(CNC(=O)c2ccc3c(c2)c(C)c(C)n3Cc2ccccc2)o1	?	-27%	·	0%	·	?
c1ccc(COc2ccc(CNCc3cccs3)cc2)cc1	?	-57%	-2%	-10%	-8	13µM*
CCCc1nc2ccccc2n1CCc1ccccc1	29µM*	-25%	2%	-22%	-6	21µM*
CCc1cccc(NC(=O)C(Cc2ccccc2)NS(=O)(=O)c2cccs2)c1 (configuration not stated)	?	-18%	·	?	·	18µM*
CSc1ncccc1C(=O)OCC(=O)NC1CCCCC1	-13%	0%	3%	-2%	-7	12%
Cc1ccc(C)n1-c1cccc(NC(=O)c2ccccc2)c1	?	-11%	1%	3%	-30	?
NC(=O)c1ccccc1NC(=O)CCc1ccccc1	?	-2%	1%	-10%	-4	?
